About 500 (0.54%) of roughly 93,000 compounds were called active. For the sample, actives were picked, then their nearest neighbours and some compounds at random. Unmarked numbers belong to inactive results.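 The calls were made as follows: active = primary inhibition of 50% or more at 10 µM, then 40% or more on retest; inactive = the rest.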
target: Integrin beta-2 (Homo sapiens) + Integrin alpha-M (Homo sapiens) (UniProt P05107+P11215); assay: antagonists of integrin CD11b/CD18-fibrinogen binding – K562 cells, luminescence, primary screen (AID 1497); details: K562 CD11b/CD18 adhesion to fibrinogen, ATPlite luminescence; at 10 µM; stronger effect = higher value; Mn2+ added to activate the integrin
Sequence (P05107 whole entry, looked up, other chains not shown): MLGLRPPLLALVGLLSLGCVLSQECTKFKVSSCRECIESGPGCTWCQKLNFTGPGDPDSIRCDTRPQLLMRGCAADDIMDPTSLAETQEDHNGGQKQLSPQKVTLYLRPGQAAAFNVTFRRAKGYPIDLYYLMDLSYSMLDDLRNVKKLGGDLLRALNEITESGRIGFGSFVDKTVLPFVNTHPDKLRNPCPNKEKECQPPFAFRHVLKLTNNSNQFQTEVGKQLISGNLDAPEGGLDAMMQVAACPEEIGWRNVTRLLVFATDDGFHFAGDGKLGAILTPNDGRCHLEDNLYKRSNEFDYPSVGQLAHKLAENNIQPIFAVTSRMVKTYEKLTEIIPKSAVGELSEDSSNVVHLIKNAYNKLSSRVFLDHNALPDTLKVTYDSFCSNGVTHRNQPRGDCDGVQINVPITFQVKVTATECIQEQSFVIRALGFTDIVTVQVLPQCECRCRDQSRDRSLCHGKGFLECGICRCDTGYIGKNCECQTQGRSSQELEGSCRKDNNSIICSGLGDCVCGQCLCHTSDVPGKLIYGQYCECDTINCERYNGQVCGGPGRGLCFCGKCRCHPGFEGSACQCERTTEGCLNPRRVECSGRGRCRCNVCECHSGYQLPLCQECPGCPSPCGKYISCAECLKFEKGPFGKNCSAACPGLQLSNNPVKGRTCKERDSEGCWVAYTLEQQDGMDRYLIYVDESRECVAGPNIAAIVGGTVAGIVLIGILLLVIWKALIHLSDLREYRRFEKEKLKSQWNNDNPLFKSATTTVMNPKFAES

| SMILES | inhibition |
| --- | --- |
| Cc1[nH]n(-c2cccc(Cl)c2)c(=O)c1-c1ccc(Cl)cc1 | 94.7% (active) |
| CCCCn1c(=O)c(CCC(=O)OCC(=O)Nc2ccc(C)c(Cl)c2)nc2ccccc21 | 6.4% |
| CN1CCN(c2ccc(S(=O)(=O)Nc3ccccc3)cc2[N+](=O)[O-])CC1 | 31% |
| COc1ccc(C2c3c(C)nn(-c4ccccc4)c3NC(=O)N2c2ccccc2)cc1 (stereo not drawn) | 2.6% |
| CCC(C(=O)OCC(=O)Nc1c(Cl)cc(Cl)cc1Cl)c1ccccc1 (stereo not drawn) | 14.9% |
| CC(C)C(=O)Nc1cccc(NC(=O)c2ccc([N+](=O)[O-])cc2Cl)c1 | -3.1% |
| CCN1CCCC1CNc1ncnc2c1[nH]c1ccc(F)cc12 (stereo not drawn) | -18.1% |
| CCOc1ccc(S(=O)(=O)N/N=C(\C)c2ccc(Cl)c(Cl)c2Cl)cc1 | 8.2% |
| Cc1nnc(NC(=O)Cn2c(=O)sc3ccccc32)s1 | -2.7% |
| O=C(CC(O)(C(F)(F)F)C(F)(F)F)Nc1ccc(Cl)c(Cl)c1 | 89.5% (active) |
| Cc1ccc(C)c(NC(CC(=O)c2ccccc2)C(=O)OCC(=O)c2cccs2)c1 (stereo not drawn) | 2.1% |
| COC(=O)c1ccccc1NC(=O)c1ccccc1NS(C)(=O)=O | -14.9% |
| O=C(N/N=C/c1cccc([N+](=O)[O-])c1)C1CC(=O)N(c2ccc(Br)cc2)C1 (stereo not drawn) | -4.8% |
| Fc1ccc2[nH]c3c(N4CCN(Cc5ccc6c(c5)OCO6)CC4)ncnc3c2c1 | 103% (active) |
| Cc1ccc(-c2cc(N)on2)cc1 | -5.1% |
| Cc1ccc(C2CC(=O)NC(SCC(=O)OCc3ccccc3)=C2C#N)o1 (stereo not drawn) | 29.9% |
| O=C(CN1CCN(c2ccccn2)CC1)N1CCc2ccccc21 | 5.5% |
| COCCCNC(=O)Cn1cc(/C=C(\C#N)C(=O)N2CCN(c3ccccc3)CC2)c2ccccc21 | 21.8% |
| Cc1c(C(=O)NCCN2C(=O)S/C(=C\c3cccs3)C2=O)cccc1[N+](=O)[O-] | 7% |

| SMILES | inhibition |
| --- | --- |
| COc1ccc(C2Nc3ccccc3C(=O)N2c2ccc(F)cc2)cc1Cn1nnc2ccccc21 (stereo not drawn) | 12.2% |
| Cc1ccc(-n2nc3cc(Cl)c(NC(=O)c4ccco4)cc3n2)cc1 | 3.9% |
| Cc1c(Cl)cccc1NC(=O)Nc1ccc(C(=O)N2CCCC2)cc1 | 9.6% |
| Cc1ccc(S(=O)(=O)C2C(=O)NC3(C)CC2c2ccccc2O3)cc1 (stereo not drawn) | 19.1% |
| CCOc1cc(CNCc2ccccn2)ccc1OCC(=O)NC(C)(C)C | 7.5% |
| Cc1ccc(-n2ncc3c(N4CCN(c5ccc(F)cc5)CC4)ncnc32)c(C)c1 | 39.7% |
| CC1(c2cccc([N+](=O)[O-])c2)CC(C)(C)N(C(=O)c2ccccc2)c2ccccc21 (stereo not drawn) | 12.3% |
| O=C1NC(c2ccc(-c3ccccc3[N+](=O)[O-])o2)C(C(=O)c2ccc(Cl)cc2)C(O)(C(F)(F)F)N1 (stereo not drawn) | 13.3% |
| Cc1ccc(C)c(NC(=S)NCC(c2cccnc2)N2CCOCC2)c1 (stereo not drawn) | -16.8% |
| N#C/C(=C/c1cccc([N+](=O)[O-])c1)c1nnc2n1CCCCC2 | 2.5% |
| O=C(Nc1ccccc1)c1cccnc1Nc1ccccc1 | -10.2% |
| CCc1nnc(NC(=O)C2CC(=O)N(c3ccc4c(c3)OCCO4)C2)s1 (stereo not drawn) | 12.3% |
| CCCn1c(C)cc(/C=C(\C#N)C(=O)OCC(=O)Nc2cc(OC)c(OC)c(OC)c2)c1C | 5.7% |
| CCOCCCNC(=O)C(=O)NCCCOCC | -3% |
| Cc1nc(CNS(=O)(=O)c2cccnc2)cs1 | -2.1% |
| CCOC(=O)c1csc(NC(=O)Nc2cccc(OC)c2)n1 | -1.6% |
| Cc1ccc2[nH]cc(CCNC(=O)c3ccc([N+](=O)[O-])cc3)c2c1 | -25.6% |
| CCCn1c(N)c(C(=O)CSc2nnc(-c3cccnc3)n2-c2ccc(C)cc2C)c(=O)[nH]c1=O | -8.1% |
| CCCc1c(C)nc2c(Br)cccc2c1Cl | 13.2% |
